Data on five compounds can be found in PubChem BioAssay.

“And” between values parts separate entries of the source, which are not always exact repeats. Equal values may be shown once. Some compounds were tested as several samples or in several runs, with calls that do not always agree. The source made the active and inactive calls.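 The calls were made as follows, unless noted: active = thallium flux through the channel raised or lowered by more than 3 SD from vehicle-only wells, actives on both sides; inactive = the rest.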

As usually defined, the inhibition is the relative decrease from the control value, in per cent.

Assay [1] can be described thus: stimulators of nuclear beta-catenin in C2C12, primary screen, imaging, WNT3A-conditioned medium, mouse C2C12, NPC library (AID 1117326; in the data active = nuclear beta-catenin stimulation mostly above about 4.2%, no sharp cut-off; inactive = mostly below about 10%). Conditions: stronger effect = higher value.
Assay [2] is described as follows: stimulators of insulin release from INS-1E, primary screen, cell-based, 5 mM glucose, NPC library (AID 1117329;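 active = compound raises insulin release from rat beta cells at 5 mM glucose, no numeric limit stated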). Particulars: rat INS-1E insulin secretion, at 10 µM, stronger effect = higher value.
The nature of assay [3]: growth inhibition of GSK3B-pretreated HCT116 cells – cell-based, CellTiter-Glo, 0.2 to 20 µM (AID 1117336;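 active = compounds lowering colon cancer cell viability after pretreatment blocking the GSK3B kinase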). Conditions: HCT116 viability after GSK3B inhibitor, at 20 µM, stronger effect = higher value.
The nature of assay [4]: inhibition of endothelial tube formation, primary screen, imaging, VEGF stimulated, CD31 staining, tube area, NPC library (AID 1117340;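 active = compound that reduces growth-factor-driven endothelial tube area in a mixed cell culture, no cutoff stated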). Conditions: VEGF-stimulated ADSC/ECFC co-culture, at 10 µM, stronger effect = higher value.
Assay [5] is described as follows: glucagon-like peptide 1 release enhancers, primary assay, NCI-H716 cell line, NPC library (AID 1117341;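 active = compound raises GLP1 secretion from the human gut endocrine cells, with no numeric limit stated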). Conditions: NCI-H716 cells, at 10 µM, stronger effect = higher value.
A short description of assay [6]: HCT116 colon cancer cell growth inhibition, primary screen, CellTiter-Glo luminescence, NPC library (AID 1117342;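 active = compounds that lower survival of HCT116 colon cancer cells in the luminescence readout, no numeric limit stated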). Particulars: at 20 µM (top of the series). A general note: ATP-based viability assays read luminescence as a measure of living cells.
Assay [7] in a line: CellTiter-Glo luminescent readout of SW480 viability loss, NPC library primary (AID 1117343;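 active = compounds that lower viability of the colon cancer cells in the luminescence readout, with no numeric limit stated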). Conditions: CellTiter-Glo luminescence; at 20 µM (top of the series).
Assay [8] in a line: decreased DLD-1 cellular survival, CellTiter-Glo luminescent readout, NPC compound collection, primary HTS (AID 1117346;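 active = compounds that lower survival of DLD-1 colon cancer cells in the luminescence readout, no cutoff given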). Particulars: DLD-1 viability, CellTiter-Glo luminescence; at 20 µM (top of the series).
Assay [9] deals with 6-phosphogluconate dehydrogenase, decarboxylating (Homo sapiens) (UniProt P52209). Description: 6PGD enzyme inhibitors, primary screen, biochemical, human, recombinant enzyme, NADPH absorbance (AID 1159550;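 active = at least 20% inhibition of 6-phosphogluconate dehydrogenase activity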). Conditions: recombinant 6PGD, NADPH absorbance 341 nm; at 10 µM; stronger effect = higher value.
Chain of 6-phosphogluconate dehydrogenase, decarboxylating (Homo sapiens) (P52209 whole entry, looked up): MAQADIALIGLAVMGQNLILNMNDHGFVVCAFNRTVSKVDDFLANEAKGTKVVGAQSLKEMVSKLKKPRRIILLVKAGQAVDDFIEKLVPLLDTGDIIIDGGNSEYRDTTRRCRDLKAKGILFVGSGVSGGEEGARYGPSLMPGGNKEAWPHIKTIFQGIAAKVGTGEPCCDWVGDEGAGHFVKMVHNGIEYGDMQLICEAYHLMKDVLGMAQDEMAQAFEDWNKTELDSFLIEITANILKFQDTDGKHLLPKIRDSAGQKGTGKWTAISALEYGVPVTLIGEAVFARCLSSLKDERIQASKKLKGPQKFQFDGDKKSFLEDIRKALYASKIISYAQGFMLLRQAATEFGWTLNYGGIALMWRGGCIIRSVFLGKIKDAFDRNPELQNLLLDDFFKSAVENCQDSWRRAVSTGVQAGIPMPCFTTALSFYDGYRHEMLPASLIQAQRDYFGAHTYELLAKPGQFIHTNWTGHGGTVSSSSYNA
Assay [10] is described as follows: modulation of C. elegans fzo-1 (AID 1259413; call rule not given here;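 also: fzo-1 mutant C. elegans worms in liquid wells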). Particulars: C. elegans fzo-1 modulator screen, mean read-out; stronger effect = higher value.
Assay [11] in a line: differential killing of epithelial or mesenchymal cells, primary screen, imaging, PC-3E GFP, TEM4-18 mCherry, co-culture (AID 1345086;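 active = compounds killing one labelled cell type while sparing the other, by normalised counts and ratio limits, not self-fluorescent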;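 as to all read-outs here: cells exposed to compound for 72 h before imaging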;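 as to red/green cell ratio (normalised): normalised mesenchymal count divided by normalised epithelial count so high means epithelial killing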). Particulars: imaging cell counts, at 1 µM; for red/green cell ratio (normalised): actives lie on both sides, counts scaled to control wells, 1 = unselective.
Assay [12] is described as follows: survival rescue of mitochondrial mutant cells in low glucose, primary screen, MELAS cybrids, Rieske KO mouse fibroblasts, CellTiter-Glo (AID 1508586;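 active = mean z-score across replicates of 1.96 or higher in either the MELAS or the Rieske mutant cell line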;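 also: z relative to plate mean and SD of compound and empty wells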).
Assay [13] has as its target NAD(+) hydrolase SARM1 (Homo sapiens) (UniProt Q6SZW1). Description: SARM1 TIR NADase inhibitors, cell lysate, NAD-Glo luminescence (AID 1508614;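 active = compound whose remaining NAD level is above about 45 nM, limit read from the data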;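 also: higher remaining NAD means stronger inhibition of SARM1 NADase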). Particulars: SAM-TIR HEK293T lysate NADase, at 1 µM, stronger effect = higher value.
In assay [14] the target is Mitogen-activated protein kinase 7 (Homo sapiens) (UniProt Q13164). Description: ERK5 transactivation activators in reporter cells, primary screen, cell-based, HTS (AID 1508626;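 active = luciferase signal above three times the same-plate solvent-only control wells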;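 also: luciferase driven by Gal4-ERK5 fusion binding five Gal4 sites before minimal TATA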). Particulars: HeLa Gal4-ERK5 transactivation, 18 h, at 5 µM, stronger effect = higher value.
Chain of Mitogen-activated protein kinase 7 (Homo sapiens) (Q13164 whole entry, looked up, the tested form may be a part): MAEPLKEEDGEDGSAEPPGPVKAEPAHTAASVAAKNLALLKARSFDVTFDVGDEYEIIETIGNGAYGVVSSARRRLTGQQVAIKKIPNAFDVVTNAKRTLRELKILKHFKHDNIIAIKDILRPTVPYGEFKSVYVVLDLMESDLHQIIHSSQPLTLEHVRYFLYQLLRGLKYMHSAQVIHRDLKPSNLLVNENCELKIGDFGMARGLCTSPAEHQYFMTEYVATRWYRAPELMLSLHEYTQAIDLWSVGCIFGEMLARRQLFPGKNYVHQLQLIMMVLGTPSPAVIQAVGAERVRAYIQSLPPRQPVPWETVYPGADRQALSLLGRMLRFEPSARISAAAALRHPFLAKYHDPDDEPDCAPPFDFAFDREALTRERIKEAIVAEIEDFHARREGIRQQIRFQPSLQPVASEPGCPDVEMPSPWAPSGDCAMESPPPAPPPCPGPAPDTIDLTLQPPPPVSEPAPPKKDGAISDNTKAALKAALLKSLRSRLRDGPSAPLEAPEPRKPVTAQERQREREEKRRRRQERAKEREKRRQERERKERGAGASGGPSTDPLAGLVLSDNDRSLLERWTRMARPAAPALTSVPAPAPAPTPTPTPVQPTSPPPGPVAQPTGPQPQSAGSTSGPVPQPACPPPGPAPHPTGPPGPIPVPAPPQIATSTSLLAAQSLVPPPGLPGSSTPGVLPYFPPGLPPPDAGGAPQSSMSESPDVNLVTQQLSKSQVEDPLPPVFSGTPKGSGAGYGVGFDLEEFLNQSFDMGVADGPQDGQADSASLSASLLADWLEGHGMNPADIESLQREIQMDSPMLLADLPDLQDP
The next assay has as its system F380Y. Description: modulators of BK channel variants, profiling panel, selectivity assay, cell-based, U2OS BacMam, thallium flux, beta subunits (AID 1259406).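 Also: initial slope of Thallos dye fluorescence rise after thallium is added; log ratio against the mean of 0.3% DMSO vehicle wells on the same plate.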 Particulars: at 30 µM.
A further assay deals with F380Y/beta1. Described as above. Conditions: at 30 µM.
In another assay the test system is F380Y/beta2Delta. Described as above. Conditions: at 30 µM.
Assay [15] can be described thus: sensitizers of A549 cells to miR-34 induction, primary screen, imaging, A549 dox-inducible miR-34, nuclei and caspase counts (AID 1347080;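 active = compounds whose cell count with miR-34 switched on is under 0.7 times the count with it off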). Conditions: A549 miR-34 inducible, Hoechst nuclei count, 48 h.
The mark [16] stands for this setting: measured here: epithelial PC-3E GFP cell survival.
Setting [17] is: measured here: mesenchymal TEM4-18 mCherry cell survival.
Setting [18] is: MELAS cybrid survival, CellTiter-Glo 48 h, stronger effect = higher value.
Setting [19] is: Rieske KO mouse fibroblast survival, CellTiter-Glo 72 h.

Chain of NAD(+) hydrolase SARM1 (Homo sapiens) (Q6SZW1 whole entry, looked up, the tested form may be a part): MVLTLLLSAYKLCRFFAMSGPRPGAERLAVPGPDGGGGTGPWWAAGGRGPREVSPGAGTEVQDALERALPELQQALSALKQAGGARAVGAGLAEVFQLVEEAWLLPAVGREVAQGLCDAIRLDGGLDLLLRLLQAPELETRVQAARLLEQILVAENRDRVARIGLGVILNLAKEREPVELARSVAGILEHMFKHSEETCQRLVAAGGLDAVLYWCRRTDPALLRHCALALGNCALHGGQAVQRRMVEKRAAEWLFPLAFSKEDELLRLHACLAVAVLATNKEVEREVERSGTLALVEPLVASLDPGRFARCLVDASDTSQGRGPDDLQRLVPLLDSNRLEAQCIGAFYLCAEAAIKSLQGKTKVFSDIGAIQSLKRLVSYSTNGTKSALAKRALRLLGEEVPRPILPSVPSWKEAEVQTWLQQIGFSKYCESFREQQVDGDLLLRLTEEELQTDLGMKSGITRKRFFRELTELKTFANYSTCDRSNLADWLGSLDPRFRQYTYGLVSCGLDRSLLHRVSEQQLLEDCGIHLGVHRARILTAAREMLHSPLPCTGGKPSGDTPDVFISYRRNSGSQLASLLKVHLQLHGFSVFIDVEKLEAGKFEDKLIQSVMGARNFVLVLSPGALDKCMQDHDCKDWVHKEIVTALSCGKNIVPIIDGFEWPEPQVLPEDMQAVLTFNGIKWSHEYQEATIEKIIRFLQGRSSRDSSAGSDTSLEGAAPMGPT

As for `CO[C@@H]1[C@@H](O[C@@H]2O[C@H](C)[C@@H](O[C@H]3C[C@@](C)(O)[C@@H](O)[C@H](C)O3)[C@H](N(C)C)[C@H]2O)[C@@H](CC=O)C[C@@H](C)[C@@H](O[C@@H]2CC[C@H](N(C)C)[C@@H](C)O2)/C=C/C=C/C[C@@H](C)OC(=O)C[C@H]1OC(C)=O`, the nuclear beta-catenin stimulation is -0.1% (inactive) in assay [1] (at 10 µM) and -1.2% in [1] (stimulation, at 2 µM). In addition, the insulin secretion stimulation in assay [2] is 3.3% (inactive). The viability decrease in [3] was 0.2% (inactive). The tube area decrease in assay [4] was 3% (inactive). The GLP1 secretion stimulation in [5] is 9.9% (inactive). Moreover, in assay [6], the inhibition of viability is 23.2% (inactive). The results for the viability decrease (inhibition) in [7] and in [8] were 59.8% (active) and 18.7% (inactive), respectively.
In the case of `CC(C)(C)c1nnc(NS(=O)(=O)c2ccccc2)s1`, the nuclear beta-catenin stimulation is 0.7% (inactive) in assay [1] (at 10 µM) and 1.5% in assay [1] (stimulation, at 2 µM). Besides, in assay [2], the insulin secretion stimulation was 33.5% (active). In addition, in [3], the viability decrease was -0.1% (inactive). In addition, the tube area decrease in assay [4] is 17.7% (inactive). Moreover, the GLP1 secretion stimulation in assay [5] was -0.5% (inactive). Besides, in [6], the inhibition of viability is -5.8% (inactive). Further, the viability decrease (inhibition) was -1.2% (inactive) in assay [7] and -7% (inactive) in assay [8].
In the case of `CC[C@H](C)C(=O)O[C@H]1C[C@@H](C)C=C2C=C[C@H](C)[C@H](CC[C@@H]3C[C@@H](O)CC(=O)O3)[C@H]21`, the nuclear beta-catenin stimulation is 13.1% (inactive) in assay [1] (at 10 µM) and 4.2% in assay [1] (stimulation, at 2 µM). For the same compound, the insulin secretion stimulation in [2] was 6.6% (inactive). Also, in [3], the viability decrease is 69.3% (active). Further, the tube area decrease in assay [4] is 95.5% (active). Besides, the GLP1 secretion stimulation in [5] is 25% (active). For the same compound, the inhibition of viability in assay [6] was 56.9% (active). In addition, the results for the viability decrease (inhibition) in assay [7] and in [8] were 87% (active) and 36.2% (inactive), respectively. The inhibition in assay [9] was -1.21% (inactive). The mean signal in assay [10] is 253 (inactive). In addition, in [11], the red/green cell ratio (normalised) was 0.98 (inactive). The normalised cell number in [11] (setting [16]) is 1.39; in assay [11] (setting [17]), 1.37. The z-score is -0.236 and -1.19 (inactive) in [12] (setting [18]); 2.23 and -0.0427 in assay [12] (setting [19]). The remaining NAD in [13] is 10 nM (inactive). For the same compound, the luciferase signal in [14] was 60 AU (inactive). In addition, the values for the log fold change Tl+ flux in the assay on F380Y, in the assay on F380Y/beta1 and in the assay on F380Y/beta2Delta were 0.184 (active), 0.00194 (inactive) and 0.0899 (active), respectively.
Take `N=C(N)c1ccc(OCCCCCOc2ccc(C(=N)N)cc2)cc1`: the nuclear beta-catenin stimulation in [1] (at 10 µM) is -0.7% (inactive); in [1] (stimulation, at 2 µM), 1.1%. Moreover, the insulin secretion stimulation in [2] was 2.3% (inactive). For the same compound, in assay [3], the viability decrease is 0.4% (inactive). Further, the tube area decrease in assay [4] was 43.4% (active). In addition, the GLP1 secretion stimulation in assay [5] was -3.5% (inactive). Further, the inhibition of viability in assay [6] was 12.5% (inactive). For the same compound, the viability decrease (inhibition) in assay [7] is 60.9% (active); in [8], 55.1% (active). In assay [9], the inhibition was 12.1% (inactive). In addition, the red/green cell ratio (normalised) in assay [11] was 0.75 (inactive). The normalised cell number turned out to be 1.05 in [11] (setting [16]) and 0.79 in assay [11] (setting [17]). In addition, the fold change in [15] (stronger effect = lower value, cell number ratio, induced over uninduced) was 0.873 (inactive) and 0.95 (inactive) and 1.08 (inactive); in [15] (measured here: relative caspase fold change +Dox/-Dox) it was 1.42 and 0.678 and 1.37. Further, the cell count is 4130 and 4260 and 6460 in assay [15] (measured here: total cells with miR-34 induction, stronger effect = lower value); 4730 and 4480 and 6000 in assay [15] (measured here: total cells without miR-34 induction). Also, the z-score is 6.07 (active) and -3.61 (inactive) and 2.69 (active) in assay [12] (setting [18]); 6.42 and -2.57 and -1.21 in [12] (setting [19]). Also, the remaining NAD in [13] is 10 nM (inactive).
For `c1ccc(CC2=NCCN2)cc1`, the nuclear beta-catenin stimulation in assay [1] (at 10 µM) was 0.4% (inactive); in assay [1] (stimulation, at 2 µM) it was 1%. In addition, the insulin secretion stimulation in [2] was -1% (inactive). Also, in [3], the viability decrease is -3.85% (inactive). The tube area decrease in assay [4] is -0.5% (inactive). Also, the GLP1 secretion stimulation in assay [5] is 1.9% (inactive). For the same compound, the inhibition of viability in [6] was -10.6% (inactive). Besides, the viability decrease (inhibition) in [7] was 15.1% (inactive); in assay [8] it was 5.35% (inactive). The inhibition in [9] is -8.93% (inactive). Also, the mean signal in assay [10] was 271 (inactive). Further, the red/green cell ratio (normalised) in assay [11] was 1.19 (inactive). Besides, the normalised cell number in assay [11] (setting [16]) amounted to 0.88; in assay [11] (setting [17]), 1.04. Besides, the z-score was -0.147 (inactive) and 0.373 (inactive) in assay [12] (setting [18]); -0.183 and 0.131 in assay [12] (setting [19]). In addition, the remaining NAD in [13] is 10 nM (inactive). The luciferase signal in [14] was 44 AU (inactive). The results for the log fold change Tl+ flux with F380Y, with F380Y/beta1 and in the assay on F380Y/beta2Delta were 0.00977 (inactive), 0.0105 (inactive) and -0.0174 (inactive), respectively.
